According to the OligoGym collection:

These sequences were tested against HOXA6 (assay: pooled miR-30 sensor sort-seq; sequence = guide strand). Conditions: shRNA.
Also: reference of the scale not given here.

Sequence	sensor-assay potency score (higher = more potent)
TTGGCGATCTCGATGCGGCGGC	-0.809
ATTGATGAGCTTGTTTTCCTTT	0.0267
TGAGGTGTACGTCTTGTCCGGG	-0.648

The sequences below were run against HOXD12 in the same assay as above. Conditions: shRNA.

Sequence	sensor-assay potency score (higher = more potent)
TTAGCCTGCTCTTCGGGTCCGT	-0.755
TTTGACTTGCTGGTCGCTGAGG	-0.827
TAGGGTTTCCGCTTCTTGCGGG	-0.0363
TGGAGAAGTAGAAAGAGTCTGG	-0.0412
ATTTTGACTTGCTGGTCGCTGA	-0.889
TGTCATGTTCAAGTTGAGCGGG	-0.623
TTGACTTGCTGGTCGCTGAGGT	0.586
TTGGTGTCGTCCTTGAAGCCAG	-0.854
TATTGGACAATTCCTTGCGTTT	-1.31
TTGCTGGTCGCTGAGGTTCAGC	-1.6

What follows are sequences tested against HOXD4 in the same assay as above. Conditions: shRNA.

Sequence	sensor-assay potency score (higher = more potent)
TAGTGTTGGGCAGCTTATGATC	-1.61
TTATGATCTTTTTTCCACTTCA	-0.3
TTGGGGTCCACATACTTGGAGT	-0.994
TTCTTTTTCCAGTTCTAGGACT	-0.804
ATGATCTTTTTTCCACTTCATC	-1.7
TGCACCTTCTTCATCCAGGGGT	-0.0453
TTATGTTCTCAGTAGCTCCTGC	0.0954
TAAAATGAAATTCTTTTTCCAG	-0.413
TTTTTCCAGTTCTAGGACTTGC	-0.495
TAGGACTTGCTGCCGGGTGTAG	-1.46
TCGGACTGACTGTAGGCCCGGG	-0.239

What follows are sequences tested against HP1BP3 in the same assay as above. Conditions: shRNA.

Sequence	sensor-assay potency score (higher = more potent)
TAGACTGATCTTTCTCATCCTT	0.288
TTCTGAACCACAACAAAACTTC	-0.196
TAAGATTGCATCCATCTTGGGA	-0.272
TATCTTCTACCTTCTCACCTAA	-0.313
TACTGAGACACATATTTCCTGA	-0.347
TTCTTCTGCAACCTTCTCTTAG	-0.784
TTCGGAAACAGAACTCCTGGGC	0.0322
TCTTCGGAAACAGAACTCCTGG	-0.507
TTGATTTCTGAACCACAACAAA	-1.61
TTCCTCTGAACTTATGTCTGGT	0.357
TTTTCGAATAGCAACCACTGAT	-0.782

These sequences were tested against HPD in the same assay as above. Conditions: shRNA.

Sequence	sensor-assay potency score (higher = more potent)
AAACTTGTCTTGCTCTACCCAG	-0.591
TGTGATGATGTCTTCGGTCTTG	0.215
TACATGGCTGACCACCTCCCGG	-1.66
ATGACTTCCAGGAAGAGCGTGG	-0.0981
TTGAACAGTGAGTTGAAGTTGC	0.599
